Drawing on article PMC5700166, this text covers binding signal for eleven sequences.

Changes are numbered by the printed parent chain.

Experiment in all cases: protein-binding microarray (PBM); PBM: ~300 nM protein, 6 mM HEPES pH 7.8, 80 mM KCl, 0.5 mM EDTA, 0.5 mM EGTA, 6% glycerol, 35 ng/ul poly-dIdC, 1% milk, 1 h, room temperature; Ap Aiptasia and Nv Nematostella (sea anemones) / Co Capsaspora / Aq Amphimedon (sponge) / Dm Drosophila / Hu human; RHD is the Rel homology domain; high values mean tight binding
Common to all, as to settings: dsDNA, one strand shown

The target in one experiment is T1, GST-Ap-NF-kB RHD (Exaiptasia pallida (Aiptasia), UniProt A0A913YAJ5 2-422).
T1 sequence: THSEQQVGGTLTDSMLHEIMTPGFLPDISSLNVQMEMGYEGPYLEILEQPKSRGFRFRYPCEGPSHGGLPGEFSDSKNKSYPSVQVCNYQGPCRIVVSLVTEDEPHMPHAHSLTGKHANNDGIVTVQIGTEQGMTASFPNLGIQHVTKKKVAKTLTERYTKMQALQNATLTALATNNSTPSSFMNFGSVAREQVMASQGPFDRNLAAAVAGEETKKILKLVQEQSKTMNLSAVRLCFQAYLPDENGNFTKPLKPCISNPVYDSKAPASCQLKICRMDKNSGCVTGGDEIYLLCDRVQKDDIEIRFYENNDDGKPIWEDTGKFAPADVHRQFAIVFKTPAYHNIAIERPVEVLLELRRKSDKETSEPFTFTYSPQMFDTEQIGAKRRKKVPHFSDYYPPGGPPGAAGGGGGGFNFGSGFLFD

Experiment [1] addresses T2, GST-Nv-NF-kB (Cys allele) (Nematostella vectensis, UniProt E5G601 2-411).
T2 sequence: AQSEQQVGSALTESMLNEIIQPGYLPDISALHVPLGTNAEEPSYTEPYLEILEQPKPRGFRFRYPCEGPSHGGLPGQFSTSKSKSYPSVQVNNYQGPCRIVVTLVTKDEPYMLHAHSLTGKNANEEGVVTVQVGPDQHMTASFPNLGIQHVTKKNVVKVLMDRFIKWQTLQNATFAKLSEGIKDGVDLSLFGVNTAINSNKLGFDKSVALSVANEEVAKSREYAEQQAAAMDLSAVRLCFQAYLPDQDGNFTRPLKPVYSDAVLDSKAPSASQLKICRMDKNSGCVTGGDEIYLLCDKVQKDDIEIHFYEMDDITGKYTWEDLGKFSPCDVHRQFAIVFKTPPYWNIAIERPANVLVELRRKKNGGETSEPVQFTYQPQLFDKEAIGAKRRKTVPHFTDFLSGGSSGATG

Experiment [2] addresses T3, GST-Nv-NF-kB (Ser allele) (Nematostella vectensis, UniProt A7UNT2 2-411).
T3 sequence: T2 sequence with Q21R, C66S, S207N, E215Q, V217A, E225K, A268E, D399E

The target in another experiment is T4, GST-Co-NF-kB (Capsaspora owczarzaki, UniProt F1ARL5 200-546).
T4 sequence: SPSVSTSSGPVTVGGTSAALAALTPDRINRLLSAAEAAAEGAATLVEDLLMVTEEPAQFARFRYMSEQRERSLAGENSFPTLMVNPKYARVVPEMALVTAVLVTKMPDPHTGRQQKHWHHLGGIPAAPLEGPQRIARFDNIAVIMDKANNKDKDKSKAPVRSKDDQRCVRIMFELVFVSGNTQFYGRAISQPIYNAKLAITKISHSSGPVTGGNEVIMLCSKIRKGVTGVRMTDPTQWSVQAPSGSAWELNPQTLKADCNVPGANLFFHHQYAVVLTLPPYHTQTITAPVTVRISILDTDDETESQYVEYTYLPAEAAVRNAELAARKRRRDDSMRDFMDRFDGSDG

A further experiment deals with T5, GST-Dm-Relish (Drosophila melanogaster, UniProt Q94527 99-473).
T5 sequence: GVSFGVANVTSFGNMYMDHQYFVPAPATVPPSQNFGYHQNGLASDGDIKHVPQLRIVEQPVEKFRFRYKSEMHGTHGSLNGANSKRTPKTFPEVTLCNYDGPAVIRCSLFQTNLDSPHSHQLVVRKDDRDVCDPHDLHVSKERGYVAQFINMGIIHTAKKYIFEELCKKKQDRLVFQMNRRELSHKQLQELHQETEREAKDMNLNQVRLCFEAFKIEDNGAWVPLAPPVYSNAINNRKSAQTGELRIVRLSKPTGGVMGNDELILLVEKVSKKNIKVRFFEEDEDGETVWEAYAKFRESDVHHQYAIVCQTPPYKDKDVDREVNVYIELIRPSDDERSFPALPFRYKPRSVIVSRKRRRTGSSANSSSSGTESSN

The next experiment addresses T6, GST-Aq-NF-kB (Amphimedon queenslandica, UniProt A9Y5G7 2-389).
T6 sequence: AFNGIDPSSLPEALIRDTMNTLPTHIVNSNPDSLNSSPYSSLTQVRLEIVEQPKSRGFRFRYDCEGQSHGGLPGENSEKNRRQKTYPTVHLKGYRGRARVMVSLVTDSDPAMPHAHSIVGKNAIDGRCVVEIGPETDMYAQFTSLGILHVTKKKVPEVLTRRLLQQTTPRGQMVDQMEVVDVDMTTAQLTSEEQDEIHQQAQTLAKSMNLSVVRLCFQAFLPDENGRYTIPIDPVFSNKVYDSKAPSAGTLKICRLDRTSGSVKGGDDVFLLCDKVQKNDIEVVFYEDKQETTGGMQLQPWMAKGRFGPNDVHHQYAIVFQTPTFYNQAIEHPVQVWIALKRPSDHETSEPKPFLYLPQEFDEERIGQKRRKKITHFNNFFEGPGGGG

The next experiment deals with GST-Hu-p50 (Homo sapiens, UniProt P19838 7-356).
Chain of GST-Hu-p50 (P19838 7-356): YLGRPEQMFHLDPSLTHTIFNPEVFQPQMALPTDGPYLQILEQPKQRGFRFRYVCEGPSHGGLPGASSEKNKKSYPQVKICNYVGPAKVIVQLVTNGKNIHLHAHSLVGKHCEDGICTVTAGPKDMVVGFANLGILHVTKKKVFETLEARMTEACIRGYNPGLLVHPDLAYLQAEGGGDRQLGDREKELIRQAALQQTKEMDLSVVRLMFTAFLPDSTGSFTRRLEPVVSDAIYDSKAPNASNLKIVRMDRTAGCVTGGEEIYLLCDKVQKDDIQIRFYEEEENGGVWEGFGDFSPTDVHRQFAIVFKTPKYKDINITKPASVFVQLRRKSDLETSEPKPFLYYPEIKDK

As for “CCGATTAACATCAGGGATATCCCTGATGTTAATCGGGTCTTGATTCGCTTGACGCTGCTG”, the binding signal with GST-Ap-NF-kB RHD turned out to be 6.62 z-score; in experiment [1], 6.52 z-score; in experiment [2] it was 4.4 z-score; with GST-Co-NF-kB, 3.18 z-score; with GST-Dm-Relish, 7.32 z-score; with GST-Aq-NF-kB, 7.89 z-score. The same sequence gave a binding signal with GST-Hu-p50 of 3.87 z-score.

In the case of “CCGATTAACATCACCCCCGCCCCTGATGTTAATCGGGTCTTGATTCGCTTGACGCTGCTG”, the binding signal with GST-Ap-NF-kB RHD came to 4.47 z-score; in experiment [1], 3.37 z-score; in experiment [2], 3.72 z-score; with GST-Co-NF-kB, 6.71 z-score; in the experiment with GST-Dm-Relish, 4.74 z-score; in the experiment with GST-Aq-NF-kB, 4.27 z-score. Further, the binding signal with GST-Hu-p50 was determined as 3.7 z-score.

Turning to “CCGATTAACATCACACTTTCCCCTGATGTTAATCGGGTCTTGATTCGCTTGACGCTGCTG”, the binding signal came out at 6.32 z-score in the experiment with GST-Ap-NF-kB RHD; 6.92 z-score in experiment [1]; 8.7 z-score in experiment [2]; 7.06 z-score in the experiment with GST-Co-NF-kB; 2.75 z-score in the experiment with GST-Dm-Relish; 4.81 z-score with GST-Aq-NF-kB. Also, the binding signal with GST-Hu-p50 turned out to be 5.3 z-score.

For “CCGATTAACATCAGCGGGAATCCTGATGTTAATCGGGTCTTGATTCGCTTGACGCTGCTG”, the binding signal in the experiment with GST-Ap-NF-kB RHD was determined as 2.44 z-score; in experiment [1], 3.26 z-score; in experiment [2], 2.64 z-score; with GST-Co-NF-kB, 2.25 z-score; with GST-Dm-Relish, 6.33 z-score; with GST-Aq-NF-kB it was 3.03 z-score. This sequence also had a binding signal with GST-Hu-p50 of 2.21 z-score.

“CCGATTAACATCAGATTTTCCCCTGATGTTAATCGGGTCTTGATTCGCTTGACGCTGCTG”: the binding signal with GST-Ap-NF-kB RHD is 8 z-score; in experiment [1], 8.78 z-score; in experiment [2], 11 z-score; with GST-Co-NF-kB, 9.39 z-score; with GST-Dm-Relish, 4.94 z-score; with GST-Aq-NF-kB, 7.27 z-score. The sequence further gave a binding signal with GST-Hu-p50 of 6.35 z-score.

“CCGATTAACATCAGGGAAAATTATGATGTTAATCGGGTCTTGATTCGCTTGACGCTGCTG”: the binding signal came to 5.47 z-score with GST-Ap-NF-kB RHD; 7.77 z-score in experiment [1]; 8.46 z-score in experiment [2]; 6.45 z-score with GST-Co-NF-kB; 2.28 z-score with GST-Dm-Relish; 6.77 z-score in the experiment with GST-Aq-NF-kB. The sequence also came in with a binding signal in the experiment with GST-Hu-p50 of 5.34 z-score.

For the sequence “CCGATTAACATCAGGGGTAATTATGATGTTAATCGGGTCTTGATTCGCTTGACGCTGCTG”, the binding signal in the experiment with GST-Ap-NF-kB RHD is 3.8 z-score; in experiment [1], 4.02 z-score; in experiment [2], 4.62 z-score; in the experiment with GST-Co-NF-kB, 6.05 z-score; in the experiment with GST-Dm-Relish it was 2.03 z-score; with GST-Aq-NF-kB, 3.96 z-score. The binding signal with GST-Hu-p50 was 4.51 z-score.

Turning to “CCGATTAACATCAGCCCGGGAAATGATGTTAATCGGGTCTTGATTCGCTTGACGCTGCTG”, the binding signal with GST-Ap-NF-kB RHD came out at 2.45 z-score; in experiment [1] it was 2.27 z-score; in experiment [2], 2.11 z-score; in the experiment with GST-Co-NF-kB, 3.24 z-score; with GST-Dm-Relish, 1.04 z-score; with GST-Aq-NF-kB, 2.09 z-score. Further, the binding signal with GST-Hu-p50 came to 1.28 z-score.

With “CCGATTAACATCAGTTTTCCCCATGATGTTAATCGGGTCTTGATTCGCTTGACGCTGCTG”, the binding signal turned out to be 6.49 z-score with GST-Ap-NF-kB RHD; 7.03 z-score in experiment [1]; 9.09 z-score in experiment [2]; 9.45 z-score in the experiment with GST-Co-NF-kB; 3.42 z-score with GST-Dm-Relish; 4.82 z-score with GST-Aq-NF-kB. This sequence also gave a binding signal with GST-Hu-p50 of 5.76 z-score.

Take “CCGATTAACATCAAGTCCCCCCCTGATGTTAATCGGGTCTTGATTCGCTTGACGCTGCTG”: the binding signal amounted to 6.57 z-score with GST-Ap-NF-kB RHD; 4.81 z-score in experiment [1]; 5.16 z-score in experiment [2]; 6.94 z-score in the experiment with GST-Co-NF-kB; 5.61 z-score with GST-Dm-Relish; 5.07 z-score with GST-Aq-NF-kB. This sequence also returned a binding signal with GST-Hu-p50 of 4.23 z-score.

Take “CCGATTAACATCACGGGGGAAAATGATGTTAATCGGGTCTTGATTCGCTTGACGCTGCTG”: the binding signal with GST-Ap-NF-kB RHD was 6.86 z-score; in experiment [1], 6.21 z-score; in experiment [2], 9.47 z-score; with GST-Co-NF-kB, 11.7 z-score; in the experiment with GST-Dm-Relish, 4.45 z-score; with GST-Aq-NF-kB, 5.8 z-score. The same sequence returned a binding signal in the experiment with GST-Hu-p50 of 6.51 z-score.
